We go through eleven compounds from PubChem BioAssay (NCI).

The panel holds about 83,000 compounds, 20% with a hit somewhere; the sample as a whole holds those more often.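 For each line, cells grew in 96-well plates with the test compound present at a single concentration for 48 hours.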 Values without a mark were called inactive. Active and inactive are the calls of the source. The calls were made as follows: active = growth percent below 10; inactive = the rest.

Some test systems named below: DU-145 prostate; K-562 leukemia; MALME-3M melanoma; MDA-MB-231 breast; RXF 393 renal; SF-268 CNS; SF-295 CNS; SF-539 CNS; UACC-257 melanoma; M14 melanoma.
Holding throughout (assay): NCI-60 one-dose screen, 48 h (100 = growth as untreated, 0 = no growth, -100 = all killed)
Common to all, as to conditions: 10 µM unless noted

Regarding `CCn1c(=S)sc2c(Nc3ccc(F)cc3)nc(-c3cccnc3)nc21`, the growth is 77.5% in the experiment on DU-145 prostate; 77.1% with K-562 leukemia; 83.9% in the experiment with MALME-3M melanoma; 75% in the experiment on MDA-MB-231 breast; 78.6% with RXF 393 renal; 56.4% with SF-268 CNS. Besides, the growth is 50.6% in the experiment with SF-295 CNS, 41.5% in the experiment with SF-539 CNS, 78.9% in the experiment on UACC-257 melanoma and 74.1% with M14 melanoma.
Take `COc1cc2c(c(OC)c1OC)-c1ccc(OC)c(=O)cc1[C@@H](NC(=O)CCl)CC2`: the growth in the experiment with DU-145 prostate is -18% (active); in the experiment on K-562 leukemia, 22.1%; in the experiment with MALME-3M melanoma, 91.8%; in the experiment with MDA-MB-231 breast, 4.86% (active); with RXF 393 renal, -12.6% (active); in the experiment with SF-268 CNS, 23.2%. Further, the growth in the experiment with SF-295 CNS is 25.1%; in the experiment with SF-539 CNS it was 4.53% (active); with UACC-257 melanoma it was 60.1%; in the experiment on M14 melanoma it was -47.2% (active).
Consider `COC(=O)c1n[nH]c2ccc3nc(-c4cn[nH]c4C(F)(F)F)c4c(c3c12)CCCC4`, for which the growth with DU-145 prostate is 49.1%; in the experiment with K-562 leukemia, 72.9%; in the experiment on MALME-3M melanoma, 28.9%; with MDA-MB-231 breast, 38.6%; in the experiment with RXF 393 renal, 37.9%; with SF-268 CNS it was 54.8%. Further, the growth is 48.7% in the experiment with SF-295 CNS, 27.4% in the experiment with SF-539 CNS, 28.9% in the experiment on UACC-257 melanoma and 11% in the experiment with M14 melanoma.
For `CCN(CC)CCSc1nc(-c2ccccc2)c(C#N)c(=O)[nH]1`, the growth was 112% with DU-145 prostate; 129% in the experiment on K-562 leukemia; 140% with MALME-3M melanoma; 116% in the experiment on MDA-MB-231 breast; 118% with RXF 393 renal; 102% in the experiment with SF-268 CNS. The growth was 105% in the experiment with SF-295 CNS, 100% in the experiment with SF-539 CNS, 111% in the experiment with UACC-257 melanoma and 111% in the experiment with M14 melanoma.
With `COc1ccc(OC)c(C(=O)/C=C/c2cc3c(c(OC)c2OC)OCO3)c1`, the growth was 41.7% with DU-145 prostate; 29.7% in the experiment with K-562 leukemia; 80.9% in the experiment with MALME-3M melanoma; 83.2% in the experiment with MDA-MB-231 breast; 63.9% in the experiment with RXF 393 renal; 63.2% in the experiment on SF-268 CNS. Also, the growth in the experiment with SF-295 CNS was 84.1%; in the experiment with SF-539 CNS, 87.6%; in the experiment with UACC-257 melanoma, 72.5%; in the experiment with M14 melanoma, 78.6%.
Turning to `C#CCn1cnc2c(Nc3cccc(NC(=O)C=C)c3)ncnc21`, the growth is 86.4% in the experiment on DU-145 prostate; 72.7% with K-562 leukemia; 78.9% in the experiment on MALME-3M melanoma; 80% in the experiment with MDA-MB-231 breast; 85.2% with RXF 393 renal; 63.4% in the experiment on SF-268 CNS. Moreover, the growth in the experiment on SF-295 CNS was 80.5%; in the experiment with SF-539 CNS it was 66.8%; in the experiment with UACC-257 melanoma, 75.6%; in the experiment on M14 melanoma, 76.6%.
With `O=[N+]([O-])c1ccc(N/N=C(/C(=N/Nc2ccc([N+](=O)[O-])cc2)c2ccccc2)c2ccccc2)cc1`, the growth in the experiment on DU-145 prostate is 9.75% (active); in the experiment on K-562 leukemia, 84.4%; in the experiment on MALME-3M melanoma, 100%; with MDA-MB-231 breast, 81.9%; in the experiment on RXF 393 renal, 62.8%; in the experiment on SF-268 CNS, 104%. Moreover, the growth in the experiment on SF-295 CNS was 69.3%; in the experiment with SF-539 CNS it was 94.2%; in the experiment on UACC-257 melanoma, 98.9%; in the experiment with M14 melanoma, 80.2%.
With `CN(C)CC(=O)Nc1ccc2ncnc(Nc3ccc(Oc4cccc(C(F)(F)F)c4)c(Cl)c3)c2c1`, the growth in the experiment on DU-145 prostate was 48.2%; with K-562 leukemia, 3.41% (active); with MALME-3M melanoma, 69.7%; in the experiment on MDA-MB-231 breast, 49.1%; in the experiment on RXF 393 renal it was 50.6%; in the experiment with SF-268 CNS, 61.3%. Besides, the growth in the experiment with SF-295 CNS is 90.3%; in the experiment with SF-539 CNS, 90.8%; in the experiment on UACC-257 melanoma, 85.6%; in the experiment with M14 melanoma, 59.5%.
Take `COc1ccc(/C=C2\C(=O)N=C3N2NC(c2cc(Br)ccc2O)C=C(C)N3c2ccccc2)cc1` (stereo not given): the growth is 104% with DU-145 prostate; 97.3% with K-562 leukemia; 92.2% in the experiment with MALME-3M melanoma; 92.8% in the experiment with MDA-MB-231 breast; 97.7% with RXF 393 renal; 100% with SF-268 CNS. For the same compound, the growth in the experiment with SF-295 CNS was 101%; in the experiment with SF-539 CNS, 99.9%; in the experiment with UACC-257 melanoma it was 96.7%; in the experiment on M14 melanoma it was 98.8%.
As to `Cn1ccc2c3c(ccc21)CC3=O`, the growth in the experiment on DU-145 prostate was 120%; with K-562 leukemia it was 111%; in the experiment on MALME-3M melanoma it was 121%; in the experiment on MDA-MB-231 breast, 103%; in the experiment with RXF 393 renal, 115%; in the experiment with SF-268 CNS, 110%. The growth is 112% in the experiment with SF-295 CNS, 126% in the experiment on SF-539 CNS, 114% with UACC-257 melanoma and 107% in the experiment on M14 melanoma.
In the case of `CCN(CC)CCOc1ccc(-c2c(-c3ccccc3)c(=O)oc3ccccc23)cc1`, the growth in the experiment on DU-145 prostate was 121%; in the experiment on K-562 leukemia, 92.1%; in the experiment with MALME-3M melanoma it was 87.2%; with MDA-MB-231 breast, 88.7%; in the experiment on RXF 393 renal, 71.9%; in the experiment on SF-268 CNS, 87.4%. For the same compound, the growth in the experiment on SF-295 CNS was 104%; in the experiment with SF-539 CNS it was 92.6%; in the experiment with UACC-257 melanoma, 86.3%; in the experiment on M14 melanoma it was 88.2%.
